DT40 TDP1 CPT: growth inhibition of DT40 Tdp1-/-;hTDP1 cells with camptothecin (screen for TDP1 inhibitors); chicken DT40 Tdp1-/-;hTDP1 cells + 20 nM CPT, ATP luminescence, 48 h; Potency, µM (titrated, usually from 46.2 µM), for inactives: top-dose activity change, negative = growth inhibition, most hits filed as inhibitors; 12% of 420,000 active; further: potency means the concentration at half of the fitted maximal effect; nearly all actives have a fitted effect of over 55% in size
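Cell growth measured by CellTiter-Glo luminescence after a minimum 48 h, 37 C compound exposure with 20 nM CPT in Tdp1-knockout DT40 cells stably expressing hTDP1, seeded 400/well; qHTS titration format.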
IL-1B inflam inh: blocks inflammasome-driven IL-1 beta release; THP-1 LPS/ATP IL-1B secretion, AlphaLISA, 16 h; active compounds read low; activity change, % at 57.5 µM; 4.7% of 360,000 active; AID 743279; in the data active means activity change below about -50%; inconclusive means mostly about -30% to -49%
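THP-1 cells pretreated 1 hr with compounds (up to 57.5 uM final), then stimulated with LPS (250 ng/mL final) plus ATP (1.25 mM final); secreted IL-1B measured by AlphaLISA after 16 hr, decreased signal indicating inhibition.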
HT1080 IDH1KD tx: HT-1080 IDH1 knockdown cell toxicity (counter line); HT-1080 IDH1 knockdown viability, ATP luminescence, 48 h; Potency, µM (highest dose often 46.1 µM), for inactives: at the highest dose activity, negative = toxicity, actives largely listed as cytotoxic; 2% of 360,000 active; AID 686971;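 further: potency means the concentration at half of the fitted maximal effect; 0% = DMSO wells and -100% = cell-free medium wells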
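% activity derives from luminescence (CellTiter-Glo), normalised to DMSO and no-cell wells. HT-1080-IDH1KD cells, 750/well, had 48 h compound exposure at 37 °C.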
uPA surface inh: cell surface uPA generation inhibition; AID 540303; Potency, µM (titrated, usually from 38.3 µM), for inactives: at the highest dose activity change, negative = inhibition, most hits filed as inhibitors; 0.31% of 330,000 active; cell surface uPA generation assay, qHTS; active means well fitted inhibition curve with a large enough effect; inconclusive means small, poorly fitted or top-dose-only effect; inactive means no such curve, though single readings can be large or run the other way; tested in mouse RAW 264.7 cells; further: potency means the concentration at half of the fitted maximal effect; nearly all actives have a fitted effect of over 55% in size
TDP1 cell noCPT: qHTS for Inhibitors of human tyrosyl-DNA phosphodiesterase 1 (TDP1): qHTS in cells in absence of CPT | Potency, µM (top dose mostly 46.2 µM), inactives show at the top dose activity change, negative = growth inhibition, actives largely listed as inhibitors | 15% of 420,000 active | DT40 Tdp1-/- hTDP1 cells, no CPT, ATP luminescence, 48 h; further: potency means the concentration at half of the fitted maximal effect; nearly all actives have a fitted effect of over 55% in size
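Stably hTDP1-transfected Tdp1-null chicken DT40 cells were treated with library compounds minus camptothecin and grown for at least 48 hr at 37 °C, after which cellular ATP was quantified by luminescence.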
HT1080NT lethal: kills 2HG-producing HT-1080-NT fibrosarcoma cells; HT-1080-NT fibrosarcoma viability, CellTiter-Glo ATP luminescence, 48 h; Potency, µM (highest dose often 46.1 µM), without a hit: at the highest dose activity, negative = less viability, most hits filed as cytotoxic; 1.6% of 360,000 active;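 further: NT is the 2HG producing partner of a matched IDH1 knockdown line; potency means the concentration at half of the fitted maximal effect; 0% = DMSO-treated cells and -100% = media-only wells without cells; nearly all actives have a fitted effect of over 55% in size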
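Fibrosarcoma NT cells, 750 per well in 5% FBS RPMI, were exposed to compound for 48 hours. Viability: CellTiter-Glo luminescence.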
Numbers without * were called inactive; i = inactive; ? = inconclusive; nt = not tested or not shown. An excerpt weighted towards active compounds, which were near 19% of everything screened. Unless noted, the call rests on the fitted dose curve; in most records, active means well fitted curve in the direction sought with a large enough effect; inconclusive means small, poorly fitted or top-dose-only effect, or another doubt; inactive means no such curve, though single readings can be large; an effect the other way counts as inactive or inconclusive. Unless noted, on the % scale 0 is the no-effect control and ±100 the full control effect.

SMILES | DT40 TDP1 CPT | IL-1B inflam inh | HT1080 IDH1KD tx | uPA surface inh | TDP1 cell noCPT | HT1080NT lethal
Cc1ccc(Oc2ncnc(N)c2[N+](=O)[O-])cc1C | -20% | -29 | -2% | -7% | -12% | -2%
CCCCN(CCCC)CC(O)c1cc(Cl)cc2c1-c1ccc(Cl)cc1/C2=C/c1ccc(Cl)cc1 (stereo not drawn) | 3% | nt | nt | nt | -18% | nt
CCOc1ccc(NC(=O)C2CCC(CNS(=O)(=O)c3ccc(Br)s3)CC2)cc1 (stereo not drawn) | -21% | nt | nt | nt | ? | nt
CCC(C)Sc1ccc(-c2nc3ccc(C)cn3c2NC2CCCCC2)cc1 (stereo not drawn) | 7.3µM* | 21 | nt | -36% | 8.2µM* | nt
C=CC[n+]1ccnc2ccccc21 | 5µM* | nt | nt | nt | ? | nt
COc1ccccc1NC(=O)N1CC(=O)Nc2sc3c(c2C1c1ccccc1)CCCC3 (stereo not drawn) | 23µM* | nt | nt | nt | 18µM* | nt
COc1cc(OC)cc(C(=O)NCCS(=O)(=O)N2CCN(Cc3ccccc3)CC2)c1 | ? | 0 | 6% | 1% | ? | 3%
COc1ccc(CNC(=O)c2cccc(S(=O)(=O)N3CCN(c4ccc(F)cc4)CC3)c2)cc1 | ? | -3 | -4% | 3% | ? | -3%
Cc1cc(C)c2c(c1)c1nnc(SCCN3CCOCC3)nc1n2C | -8% | -1 | 4% | -8% | 8.2µM* | -2%
CC1=C(C(=O)NCc2ccc(C)cc2)C2(CCCCC2)OC1=O | 5% | nt | nt | nt | ? | nt
O=C(CN(c1cccc(C(F)(F)F)c1)S(=O)(=O)c1ccc(Cl)c([N+](=O)[O-])c1)NCc1ccc(F)cc1 | 16µM* | -99* | ? | -8% | 16µM* | ?
CCOC(=O)C1=C(CN2CCOCC2)NC(=O)NC1c1cccc([N+](=O)[O-])c1 (stereo not drawn) | 8% | 10 | 4% | -1% | 6% | 7%
CCn1c(CSCc2ccc(C)cc2)nnc1SCC(=O)N1CCN(c2ccccc2)CC1 | -52% | -8 | ? | -12% | 21µM* | -4%
Cc1cc(C)c2sc(N(CCCN(C)C)C(=O)c3ccc(S(=O)(=O)N4CCCc5ccccc54)cc3)nc2c1 | 10µM* | -67* | ? | ? | 9.2µM* | 18µM*
O=C(CCC1N=C2c3ccccc3N=C(SCc3ccccc3Cl)N2C1=O)NCc1cccs1 (stereo not drawn) | ? | nt | nt | nt | 21µM* | nt
Cn1c(=Nc2ccccc2)sc2ccccc21 | -14% | 15 | 4% | -4% | -3% | -1%
COc1ccc(C2=NN(C(=O)CN3CCCCC3)C(c3ccc(OC)cc3)C2)cc1 (stereo not drawn) | 16µM* | -12 | 0% | 11% | ? | -4%
Cc1ccc(-c2cc(C(=O)Nc3cccnc3)c3ccccc3n2)s1 | ? | i | 9% | 1% | ? | -1%
O=C(CSc1cn[nH]n1)Nc1ccccc1C(=O)O | 2% | 15 | 12% | 2% | -1% | 14%
CC1=C(c2ccc(C)cc2)S(=O)(=O)N(Cc2ccc(C(=O)Nc3ccc(F)cc3C)cc2)C1=O | 5.8µM* | nt | nt | nt | 5.2µM* | nt
Cc1ccc2oc(C(=O)Nc3ccc(S(=O)(=O)Nc4ncccn4)cc3)cc(=O)c2c1 | -21% | nt | nt | nt | -27% | nt
CCOc1ccc(C(=O)Nc2cccc(C(=O)OCc3cc(=O)n4cc(C)sc4n3)c2)cc1 | 4% | nt | nt | nt | -4% | nt
CN(C)c1ccc(C=C2C(=O)c3ccccc3C2=O)cc1 | -5% | nt | nt | nt | -21% | nt
COc1cc(C2C(C(=O)c3ccc(C)o3)=C(O)C(=O)N2c2cc(C)on2)ccc1OCc1ccccc1 (stereo not drawn) | ? | 9 | 1% | -10% | 29µM* | 0%

From PubChem
